“And” between values parts separate entries of the source, which are not always exact repeats. Equal entries are not always repeated. Compounds without any hit were thinned out: in the full panel of roughly 83,000, 20% have a hit.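 Single-dose data. Exposure time 48 hours. Values below 10 considered active.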
What was measured:
Test in all cases: NCI-60 one-dose screen, 48 h (100 = growth as untreated, 0 = no growth, -100 = all killed)
Details in all cases: 10 µM unless noted
SR leukemia = system: SR leukemia
RPMI-8226 leukemia = system: RPMI-8226 leukemia
OVCAR-8 ovarian = system: OVCAR-8 ovarian
OVCAR-4 ovarian = system: OVCAR-4 ovarian
SK-OV-3 ovarian = system: SK-OV-3 ovarian
IGROV1 ovarian = system: IGROV1 ovarian
OVCAR-3 ovarian = system: OVCAR-3 ovarian
HS 578T breast = system: HS 578T breast
NCI/ADR-RES ovarian = system: NCI/ADR-RES ovarian
OVCAR-5 ovarian = system: OVCAR-5 ovarian

Measured: growth

CCc1ccccc1-n1[nH]c(C)c(C=N)c1=O
inactive: SR leukemia 94.8% | RPMI-8226 leukemia 107% | OVCAR-8 ovarian 118% | OVCAR-4 ovarian 114% | SK-OV-3 ovarian 119% | IGROV1 ovarian 112% | OVCAR-3 ovarian 124% | HS 578T breast 99.2% | NCI/ADR-RES ovarian 106%

Cc1c(O)nc(N)[nH]c1=O
inactive: SR leukemia 125% | RPMI-8226 leukemia 100% | OVCAR-8 ovarian 101% | OVCAR-5 ovarian 106% | SK-OV-3 ovarian 112% | IGROV1 ovarian 118% | OVCAR-3 ovarian 121% | HS 578T breast 101% | NCI/ADR-RES ovarian 102%

Cc1ccc(C(=O)c2ccc(C)cc2)cc1
inactive: SR leukemia 84.3% and 110% | RPMI-8226 leukemia 86.8% and 96.4% | OVCAR-8 ovarian 94.3% and 109% | OVCAR-4 ovarian 87.2% and 117% | SK-OV-3 ovarian 101% and 107% | IGROV1 ovarian 86.3% and 99% | OVCAR-3 ovarian 99.1% and 105% | HS 578T breast 101% | NCI/ADR-RES ovarian 93%

COC(=O)CCOc1ccccc1
inactive: SR leukemia 99.5% | RPMI-8226 leukemia 92.7% | OVCAR-8 ovarian 91.1% | OVCAR-4 ovarian 92.8% | SK-OV-3 ovarian 106% | IGROV1 ovarian 68.9% | OVCAR-3 ovarian 97% | HS 578T breast 195% | NCI/ADR-RES ovarian 108%

CCOC(=O)c1csc(N)n1
inactive: SR leukemia 102% | RPMI-8226 leukemia 83.7% and 97.4% | OVCAR-8 ovarian 97.4% | OVCAR-4 ovarian 104% and 94.9% | SK-OV-3 ovarian 101% and 98% | IGROV1 ovarian 56.3% and 109% | OVCAR-3 ovarian 108% and 107% | HS 578T breast 95.1% and 101% | NCI/ADR-RES ovarian 111% and 104%

Oc1cccnc1CN1CCOCC1
inactive: SR leukemia 103% | RPMI-8226 leukemia 104% and 96.7% | OVCAR-8 ovarian 93.5% and 95.3% | OVCAR-4 ovarian 94.9% | SK-OV-3 ovarian 101% and 105% | IGROV1 ovarian 106% and 109% | OVCAR-3 ovarian 118% and 110% | HS 578T breast 115% and 105% | NCI/ADR-RES ovarian 106% and 94.6%

OCc1cccc(F)c1
inactive: SR leukemia 71.1% | RPMI-8226 leukemia 113% | OVCAR-8 ovarian 85.3% | OVCAR-5 ovarian 70.7% | SK-OV-3 ovarian 91.7% | IGROV1 ovarian 79.6% | OVCAR-3 ovarian 125% | HS 578T breast 124% | NCI/ADR-RES ovarian 76.5%

CC(=O)c1cc2ccccc2o1
inactive: SR leukemia 98.3% | RPMI-8226 leukemia 98.6% | OVCAR-8 ovarian 115% | OVCAR-4 ovarian 114% | SK-OV-3 ovarian 96.8% | IGROV1 ovarian 110% | OVCAR-3 ovarian 114% | HS 578T breast 108% | NCI/ADR-RES ovarian 102%

O=C1Cc2ccccc2C(=O)N1
inactive: SR leukemia 30.4% | RPMI-8226 leukemia 48.9% | OVCAR-8 ovarian 56.2% | OVCAR-5 ovarian 96.1% | SK-OV-3 ovarian 98.9% | IGROV1 ovarian 76.8% | OVCAR-3 ovarian 76.3% | HS 578T breast 103% | NCI/ADR-RES ovarian 91.8%

CC(CN(C)C)CN1c2ccccc2Sc2ccccc21 (configuration not stated)
inactive: SR leukemia 79.1% and 96.2% and 45.7% | RPMI-8226 leukemia 74.9% | OVCAR-8 ovarian 95.7% and 109% and 101% | OVCAR-4 ovarian 88.1% and 102% and 84% | SK-OV-3 ovarian 97.2% and 95.8% and 101% | IGROV1 ovarian 73.5% and 92% | OVCAR-3 ovarian 114% and 98.6% and 90.7% | HS 578T breast 77.5% and 91.1% and 67.1% | NCI/ADR-RES ovarian 79.2% and 85.1% and 81.4%

CCN(CC)C(CC(=O)c1ccccc1)C(=O)c1ccccc1 (configuration not stated)
inactive: SR leukemia 29% | RPMI-8226 leukemia 86.5% | OVCAR-8 ovarian 96.6% | SK-OV-3 ovarian 114% | IGROV1 ovarian 110% | OVCAR-3 ovarian 92.5% | HS 578T breast 113% | NCI/ADR-RES ovarian 101%

O=C(O)C#Cc1ccc(Cl)cc1
inactive: SR leukemia 100% | OVCAR-8 ovarian 97.6% | OVCAR-5 ovarian 102% | OVCAR-4 ovarian 97.5% | SK-OV-3 ovarian 92.5% | IGROV1 ovarian 98.3% | OVCAR-3 ovarian 110% | HS 578T breast 93.6% | NCI/ADR-RES ovarian 108%

Source: PubChem BioAssay (NCI)
